Reference: PubChem BioAssay (NCI)
Compounds without any hit were thinned out: in the full panel of roughly 83,000, 20% have a hit.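 Method: cells in 96-well plates; compound added at one concentration; 48 h incubation; percent growth measured; values under 10 scored active.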 Unmarked numbers belong to inactive results. The source made the active and inactive calls.

Each compound was assayed on RPMI-8226 leukemia (assay: NCI-60 one-dose screen, 48 h (100 = growth as untreated, 0 = no growth, -100 = all killed)). Settings: 10 µM unless noted.
Description: Growth inhibition of the RPMI-8226 human tumor cell line is measured as a screen for anti-cancer activity. Cells are grown in 96 well plates and exposed to the test compound for 48 hours. Compounds are tested at a single concentration, which is 10^-5 M for most compounds. The reported endpoint is percent growth (GI% or GIPRCNT), where numbers from 0 - 100% represent growth inhibition, and numbers from -100% - 0 represent cell death. For example, a value of 40 represents 60% growth inhibition. A value of 0 means no net growth occurred over the course of the experiment. A value of -40 indicates 40% of cells at the beginning of the experiment died by the end of the experiment. A value of -100 means all cells are dead at the end of the experiment.
NCI-60 Human Tumor Cell Lines Screen was performed using the standard one-dose NCI protocol, which is described in more detail at https://dtp.cancer.gov/discovery_development/nci-60/default.htm.
Compounds with GIPRCNT values below 10 were considered active. Activity score was based on GIPRCNT using the following formula: […]
Score is 0 for GIPRCNT values of 100 or above, 50 for GIPRCNT values of 0, and 100 for GIPRCNT values of -100.

SMILES | growth
CC(C)(C)n1cc(-c2ccnc(NCCCNS(=O)(=O)c3ccc(F)cc3)c2)c(-c2cccc(F)c2)n1 | 28.1%
CCN1CC(=O)N(/N=C2\C(=O)Nc3ccccc32)C1=S | 96%
COc1cc(-c2cc(-c3cccs3)c(C#N)c(N3CCOCC3)n2)cc(OC)c1OC | 44.2%
CNc1nc(S(=O)c2ccc(C#N)cc2)nc2ccccc12 (stereo not given) | 61%
COc1ccc2[nH]cc(C(c3cc(F)cc(F)c3)c3c[nH]c4ccc(OC)cc34)c2c1 | 57.5%
COc1cc2oc(-c3cccc(NC(=O)c4cccc(Br)c4)c3)cc(=O)c2c(OC)c1OC | 25.5%
O=C(c1ccc(Cl)cc1)N1CCN(c2ccnc3cc(Cl)ccc23)CC1 | 75.9%
CC[C@]12C=CCN3CC[C@@]4(c5cc(NC(=O)CCC(=O)OCc6cn(Cc7ccc(F)cc7)nn6)c(OC)cc5N(C)[C@H]4[C@@](O)(C(=O)OC)[C@@H]1OC(C)=O)[C@@H]32 | 104%
CCC(=C(c1ccc(OCCN2CCCC2)cc1)c1ccc(OCCN2CCCC2)cc1)c1ccc(Cl)cc1 | -44.1% (active)
Cc1nc2sc(C(=O)Nc3cccc(Cl)c3C)c(N)c2cc1C(=O)c1ccccc1 | 6.33% (active)
c1ccc(C2=NN[C@H](c3cn(-c4ccccc4)nc3-c3ccccc3)C2)cc1 | 86.7%
O=C(NCc1ccccc1)Nc1ccccc1CNc1nc(Nc2ccc(OCCN3CCCC3)cc2)ncc1Cl | 76.1%
O=C(O)[C@@H]1c2ccccc2-c2ccccc2[C@H]1C(=O)O | 100%
Cc1ccc(Sc2nnc(/N=C3\C(=O)Nc4ccccc43)s2)cc1 | 94.8%
CC(C)=CCC[C@](C)(O)[C@H]1CC[C@]2(C)[C@@H]1CC[C@@H]1[C@@]3(C)Cc4nccnc4C(C)(C)[C@@H]3CC[C@]12C | 43.2%
CC(=O)N(N=Nc1ccccc1)c1cccc2ccccc12 | 102%
COc1cc(-c2cc(-c3ccc(N(C)C)cc3)nc(N3CCC(O)CC3)c2C#N)cc(OC)c1OC | -5.93% (active)
COc1ccc2[nH]cc(-c3nc(-c4cn(C)c5c(Cl)nccc45)cs3)c2c1 | 44.7%
CS(=O)(=O)C1=CN(CCO)C(=O)N2CCCN=C12 | 119%
N#Cc1c(N)nnn1Cc1cc(=O)oc2c1ccc1ccccc12 | 97.8%

SMILES | growth
COc1ccc(C/C(C)=C(/c2ccc(OCCN3CCCCC3)cc2)c2ccc(OC(=O)NCc3ccccc3)cc2)cc1 | -62.3% (active)
Fc1cccc(CNc2c3ccccc3nc3ccccc23)c1F | 52.9%
CN1CCN(c2ccc(C(=O)Nc3cccc(C#Cc4cccc5[nH]nc(N)c45)c3)cc2C(F)(F)F)CC1 | -13.7% (active)
O=C(NCCCN1CCOCC1)c1cccc(N2C(=O)/C(=C/c3ccc(F)cc3)SC2=S)c1 | 102%
CC1(C)c2[nH]c3ccccc3c2C[C@]2(C)[C@H]3CC=C4[C@@H]5C[C@@](C)(C(N)=O)CC[C@]5(C)CC[C@@]4(C)[C@]3(C)CC[C@@H]12 | 38.3%
O=C(Cn1cc(CN2CCCCCC2)nn1)Nc1ccc2c(ccn2Cc2ccccc2)c1 | 64.3%
CC1=NN(c2nc(SCC(=O)Nc3nc4ccc(C)cc4s3)nc(-c3ccccc3)c2C#N)C(=O)C1 | 110%
CCc1nc2c(=O)[nH]cnc2o1 | 109%
COC(C(=O)[C@@H](O)[C@@H](C)O)[C@@H]1Cc2cc3cc(O[C@H]4C[C@@H](O[C@H]5C[C@@H](O)[C@H](O)C(C)O5)[C@H](O)C(C)O4)cc(O)c3c(O)c2C(=O)[C@H]1O[C@H]1C[C@@H](O[C@H]2C[C@@H](O[C@H]3C[C@@H](OC)[C@H](O)C(C)O3)[C@@H](O)C(C)O2)[C@H](O)C(C)O1 (stereo not given in full) | 50%
OB(O)c1cccc(-c2nc3ccc4[nH]ncc4c3c3c2CCCC3)c1 | 53%
CN1C(=O)/C(=C/c2ccc(C(=O)Nc3ncc(Cc4ccc(Cl)cc4)s3)cc2)SC1=S | 61.3%
Fc1cc(F)cc(C(c2c[nH]c3ccccc23)c2c[nH]c3ccccc23)c1 | 95.2%
CN(Cc1ccc(C(F)(F)F)cc1)CC(O)C(=O)Nc1ccc(Cl)cc1 (stereo not given) | -33.7% (active)
CCN1CCN(Cc2cn(CC(=O)Nc3ccc4c(ccn4Cc4ccccc4)c3)nn2)CC1 | 85%
O=C(c1cc2ccccc2o1)c1nn(-c2ccccc2)/c(=N/N=Cc2cn(-c3ccccc3)nc2-c2cc3ccccc3oc2=O)s1 | 90.9%
Nc1nc2c([nH]1)c1[nH]c3ccccc3c1c1[nH]c3ccccc3c21 | -22.7% (active)
COc1ccc(-c2nc3c(c(-c4ccccc4)nn3-c3ccccc3)c(-c3ccc(N4CCOCC4)cc3)c2C#N)cc1 | 89.8%
N#CC1=C(N)Oc2c(sc3c(Br)cccc23)C1c1ccc(F)cc1 (stereo not given) | 16.7%
O=C(Nc1cccc([N+](=O)[O-])c1)c1cc2ccccc2cc1O | -55.3% (active)
OCCOCCN(Cc1ccccn1)Cc1cc(I)cc(I)c1O | 96.9%
